Bioassay records (PubChem BioAssay)
An excerpt weighted towards active compounds, which were near 3.9% of everything screened.
PLC-beta3 inh: blocks human PLC-beta3 enzyme activity. inhibition, % at 12.2 µM. 370,000 compounds, 0.18% hits. Purified PLC-beta3, fluorogenic substrate, fluorescence. Q01970; in the data active means inhibition above about 11%;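 further: 0% = median of compound wells on plate and 100% = full blocker control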
CR mimetic SO: yeast age-related superoxide inhibition as caloric restriction mimetic | 330,000 compounds, 0.18% hits | superoxide response (% of plate mean), % at 10 µM | S. cerevisiae aged cells, superoxide DHE fluorescence; hits give low values;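 active means superoxide response under a set limit, about three screen SD below normal, cut at about 65% in these data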;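 further: yeast aged for seven days with compound at 30 °C before DHE staining; 100% = average MFI of all compound-treated wells on the plate with controls excluded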
AHR act: activates the human aryl hydrocarbon receptor. activation, % at 5 µM. P35869. AHR-responsive luciferase reporter cells, luminescence. 320,000 compounds, 2.5% hits. AID 2796; in the data active means activation above about 47%;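 further: 0% = vehicle wells and 100% = reference agonist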
PLC-gamma1 inh: PLC-gamma1 (human) inhibition, primary screen | purified PLC-gamma1, fluorogenic substrate, fluorescence | inhibition, % at 12.2 µM | 370,000 compounds, 0.84% hits | AID 720700 | P19174; in the data active means inhibition above about 9.5%
HGIII-sPLA2 inh: Inhibits HGIII-sPLA2 liposome hydrolysis, primary screen. inhibition, % at 12.2 µM. Q9NZ20. 370,000 compounds, 0.56% hits. QFRET BODIPY PC-A2 liposome hydrolysis, fluorescence. AID 743126;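 active means inhibition above mean plus 3 SD of compounds lying within the high and low control bounds, cut at about 19% in these data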;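 further: 0% = median of test compound wells and 100% = no enzyme DMSO wells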
HIF activator: HIF pathway transcriptional activation; U2OS HRE-luciferase reporter, luminescence; normalized: DMSO 0%, desferrioxamine 100%; activation, % at 7.5 µM (by protocol); 300,000 compounds, 0.32% hits; AID 1910;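 active means mean activation of at least 10% of the iron chelator positive control signal, with at least half of replicates also reaching 10%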
Numbers without * were called inactive.

What do the screens show for `O=C(c1cccc(F)c1F)N1CCCc2ccccc21`?
PLC-beta3 inh: -3; CR mimetic SO: 96; AHR act: 51*; PLC-gamma1 inh: 0; HGIII-sPLA2 inh: 0; HIF activator: -18

Results for S=C(NCCCCN(Cc1ccc(Cl)cc1)c1ccc(Br)cn1)NCCCc1cnc[nH]1 ?
PLC-beta3 inh: -1; PLC-gamma1 inh: 10*; HGIII-sPLA2 inh: -15

What do the screens show for `CCCC(=O)NC(c1cccc([N+](=O)[O-])c1)c1ccc2cccnc2c1O` (stereo not given)?
PLC-beta3 inh: 2; PLC-gamma1 inh: -4; HGIII-sPLA2 inh: 22*

Results for CCN(CC)C(=O)c1[nH]cnc1C(=O)Nc1ccc(Cl)cc1 ?
PLC-beta3 inh: 0; CR mimetic SO: 112; AHR act: 75*; PLC-gamma1 inh: 3; HGIII-sPLA2 inh: 2

Results for Cc1cc(C(C)(C)C)ccc1OCCn1ccnc1 ?
PLC-beta3 inh: 4; CR mimetic SO: 108; AHR act: 50*; PLC-gamma1 inh: 6; HGIII-sPLA2 inh: -34; HIF activator: 0

What do the screens show for `CC1(C)CC(=O)C2=C(C1)OC1=C(C2)C(=O)CC(C)(C)C1`?
PLC-beta3 inh: 4; CR mimetic SO: 90; AHR act: 0; PLC-gamma1 inh: 2; HGIII-sPLA2 inh: -9; HIF activator: -4

What do the screens show for `S=C(Nc1ccccn1)c1ccccn1`?
PLC-beta3 inh: -2; CR mimetic SO: 105; AHR act: 61*; PLC-gamma1 inh: 2; HGIII-sPLA2 inh: 4; HIF activator: 3

What do the screens show for `Cc1ccc(-c2c(NC(=O)Nc3ccc(F)cc3)nc3ncccn23)cc1`?
PLC-beta3 inh: -242; PLC-gamma1 inh: -176; HGIII-sPLA2 inh: -1

Results for O=C(Nc1ccccc1O)c1ccc(NC(=O)C2CC2)cc1 ?
PLC-beta3 inh: -2; CR mimetic SO: 100; AHR act: 11; PLC-gamma1 inh: 6; HGIII-sPLA2 inh: 2; HIF activator: 58*

What do the screens show for `N#Cc1cc2ccccc2nc1SCC(=O)NC1CC1`?
PLC-beta3 inh: -5; CR mimetic SO: 100; AHR act: 64*; PLC-gamma1 inh: -3; HGIII-sPLA2 inh: 1; HIF activator: 1

Results for Cc1cnn(C(=S)NCc2ccc(Cl)cc2)c1 ?
PLC-beta3 inh: 9; CR mimetic SO: 101; AHR act: -1; PLC-gamma1 inh: 13*; HGIII-sPLA2 inh: 1; HIF activator: -1

Results for C[C@@H]1C=CCCO[C@]12C(=O)Nc1ccccc12 ?
PLC-beta3 inh: -5; PLC-gamma1 inh: -8; HGIII-sPLA2 inh: -1

How did Cc1ncc(CO)c(/C=N/NC(=S)Nc2cccc(Cl)c2)c1O do in these assays?
CR mimetic SO: 75; AHR act: 54*; HIF activator: 1

How did CC1=C(CC(=O)c2ccc(Cl)cc2)C(=O)c2ccccc2C1=O do in these assays?
PLC-beta3 inh: 0; CR mimetic SO: 104; AHR act: 55*; PLC-gamma1 inh: -2; HGIII-sPLA2 inh: -9; HIF activator: 1

Results for C[C@H](CO)N1C[C@H](C)[C@@H](CN(C)Cc2ccncc2)OCc2cnnn2CCCC1=O ?
PLC-beta3 inh: 1; PLC-gamma1 inh: 1; HGIII-sPLA2 inh: 3

Results for Cc1cccc(-n2c(C)cc(/C=C3\NC(=O)NC3=O)c2C)c1 ?
PLC-beta3 inh: -19; CR mimetic SO: 100; AHR act: 82*; PLC-gamma1 inh: -14; HGIII-sPLA2 inh: -14; HIF activator: 0

What do the screens show for `COC(=O)C1=C(C(=O)OC)[C@@]2([C@H](Cc3ccc(C)cc3)Nc3ccccc3)C=C[C@@H]1O2`?
PLC-beta3 inh: -2; PLC-gamma1 inh: 2; HGIII-sPLA2 inh: -1

What do the screens show for `CC1(C)CC(=O)N(CC(=O)N2CCN(c3cccc(Cl)c3Cl)CC2)c2ccccc2S1(=O)=O`?
PLC-beta3 inh: -2; PLC-gamma1 inh: 2; HGIII-sPLA2 inh: -4

What do the screens show for `Cc1cc(N2O[C@]34C=C[C@]25C[C@@H](O)CC[C@]5(C)C3CC[C@]2(C)[C@@H]([C@H](C)/C=C/[C@H](C)C(C)C)CC[C@H]24)no1` (stereo not given in full)?
PLC-beta3 inh: -5; CR mimetic SO: 57*; PLC-gamma1 inh: 1; HGIII-sPLA2 inh: 3
